The whole screen tested about 48,000 compounds, of which about 13,000 (27%) showed an effect of 50% or more. This is one part of the list.
These compounds were tested on Wolbachia pipientis (assay: Anti-Wolbachia Cell-Based Screen). Details: 5 µM.
Format: functional
Parameters: scale not given: in the data most compounds retested in dose-response had high values

| SMILES | Percent Effect [%] |
| --- | --- |
| COCCN1CCN(CC(=O)NC2(C#N)CCCC2)CC1 | 5.801 |
| Cc1cnn(-c2ccc(S(N)(=O)=O)cc2F)c1 | -6.422 |
| O=C(CC1CCCO1)NS(=O)(=O)Cc1cc(-c2ccccc2)no1 (centres undefined) | 94.25 |
| Fc1ccc(Cn2ncc3c2CN(c2noc(C4CC4)n2)C3)cc1 | 2.089 |
| Cc1cc(C(=O)NCC2Cn3nnc(C)c3CO2)no1 (centres undefined) | 3.49 |
| CC(=O)NCCCSCCOc1cccc(C#N)c1 | -7.407 |
| COc1c(C)cnc(CNC(=O)c2cc(C)nc3c2c(C)nn3C)c1C | -8.384 |
| CN(C)CCN1CCO[C@@H]2CCN(C(=O)c3cccn3C)CC[C@H]21 | 111.2 |
| Cc1ccnn1CCN1CCCC2(CCC(=O)N(C3CCCC3)C2)C1 (centres undefined) | 107.9 |
| Cc1cnc(C)c(N2CCN(CCCc3ccncc3)CC2)n1 | -5.646 |
| O=C(NCCn1ccnc1)C1(c2ccc3c(c2)OCCO3)CCCC1 | 33.12 |
| CC(C)(C)c1noc(CN2CCCC(CNS(N)(=O)=O)C2)n1 (centres undefined) | -0.7485 |
| Cc1ccc(NS(=O)(=O)c2cc3c(c(C(=O)O)c2)OCCO3)c(F)c1 | -7.996 |
| Cc1ccccc1CC1(CO)CCCN(c2ncnc3sccc23)C1 (centres undefined) | 23.07 |
| O=C(O)C(F)(F)F.c1csc(CN2CCCn3nnc(COCC4CC4)c3C2)n1 | 3.459 |
| COc1c(C2CCCN2C(=O)c2ccc(N(C)C)nn2)c(C)nn1C (centres undefined) | 97.2 |
| CC(C)S(=O)(=O)c1ccccc1C(=O)NCC1Cc2ccccc2O1 (centres undefined) | -14.53 |
| CC(C)N1CCCC2(CCN(C(=O)CCCn3ccnc3)C2)C1=O (centres undefined) | -2.08 |
| Cc1cc(NC(=O)NCC(c2ccc(C)o2)N2CCOCC2)n(C)n1 (centres undefined) | 126.3 |
| CSCCCN(CCN1CCOCC1)Cc1ccco1 | 114.6 |
| Cc1nc([C@H]2C[C@@H]3CCN(Cc4ccc5c(c4)OCO5)C[C@H]3O2)no1 | -27.54 |
| O=C(NCCNc1ncccn1)c1ccc(Cl)s1 | 24.49 |

| SMILES | Percent Effect [%] |
| --- | --- |
| CN(CCC#N)C(=O)CN1CCCN(Cc2noc(C3CC3)n2)CC1 | -26.77 |
| O=C(NCCn1ccc(-c2ccccn2)n1)C1CC1 | -0.9217 |
| CC1CN(C(=O)Nc2cc(C(F)(F)F)c[nH]c2=O)CC(C)(C)O1 (centres undefined) | 113.6 |
| Cc1cc(CNC(=O)N2CCN(c3nc(C)c(C)s3)CC2)no1 | -6.921 |
| CN(C)c1ncnc2c1CCN(S(=O)(=O)c1cccc(Cl)c1Cl)C2 | -2.011 |
| CC(C)C(=O)N1CCC([C@@H]2C[C@H](C(F)F)n3ncnc3N2)CC1 | 105.2 |
| COc1cccc(CN2CCN(C(=O)Nc3nc(C)ns3)CC2=O)c1 | -7.215 |
| O=C(Nc1ccnc2ccnn12)c1ccc(N2CCC(O)CC2)cc1 | 5.741 |
| CC(C(=O)NCc1ccc2c(c1)OCCO2)n1cncn1 (centres undefined) | 116.3 |
| Cc1noc([C@]23COC[C@H]2CN(C(=O)CN(C)C)C3)n1.O=C(O)C(F)(F)F | 111.8 |
| CN(C)C(=O)NCc1ncn2c1CN(S(C)(=O)=O)CCC2 | 2.726 |
| COc1ccc(Nc2cc(C)nc(C)n2)cc1N1CCCC1=O | -4.769 |
| COc1ccc(CNC(=O)CCN2CCOC(C(F)(F)F)C2)cc1 (centres undefined) | -3.399 |
| Cc1ccc(C)c(OCc2nnc(SCC3CCCN(C)C3)o2)c1 (centres undefined) | -6.886 |
| Cn1cc(C(=O)N[C@@H]2CN(Cc3ccoc3)[C@@H]3CCCO[C@@H]32)cn1 | 112.9 |
| CCS(=O)(=O)NC1CCCN(c2cc(C)ccc2F)C1=O (centres undefined) | -7.776 |
| O=C(O)c1ccc(N2CCC(Oc3cccc(F)c3)CC2)nc1 | 7.42 |
| Cc1cc(=O)c2ccccc2n1CC1CCN(C(C)C)C1 (centres undefined) | -7.176 |
| O=S(=O)(N1CCCC1)N1CCCCC1CCc1ccccc1 (centres undefined) | 1.463 |
| COCc1nc(CNC2CCC3(CCNCC3)CC2)no1 | -7.512 |
| CN1CCN(Cc2cn3c(n2)CN(CC2CC2)CC3)CC1 | 0.4207 |
| Cc1nc(C(=O)N2CCOC(Cc3ccccc3)C2)co1 (centres undefined) | 119.2 |

| SMILES | Percent Effect [%] |
| --- | --- |
| O=C(CNC(=O)c1c[nH]c2ccccc12)NCCCn1ccnc1 | 13.72 |
| COc1ccccc1C(C)NC(=O)N1CCN(Cc2ccc(Br)s2)CC1 (centres undefined) | 3.107 |
| CCNC(=O)[C@@H]1C[C@@H](N)CN1C(=O)CCc1ccc(C)c(C)c1 | -3.444 |
| O=C(COCC(F)(F)F)Nc1nncs1 | 9.109 |
| Cc1ccc(-c2cc(C(=O)NCCC3=CCCCC3)[nH]n2)o1 | 9.696 |
| Cc1cnn(C2CCCN(C(=O)CCCc3ccccn3)C2)c1 (centres undefined) | 102.3 |
| c1cncc(-c2ccc3c(c2)C2(CCNCC2)CC3)c1 | 1.24 |
| Cc1ccc(C)c(OCCN(C)C(=O)C2CCCN2C(N)=O)c1C (centres undefined) | -6.745 |
| CNC(=O)c1cccc(CN2CCN(C3=NCC(C)(C)S3)CC2)c1 | 103.7 |
| CC(Cn1ccnc1)NC(=O)NCCc1ccc2c(c1)OCCO2 (centres undefined) | 0.8239 |
| CC1CCCN(Cc2coc(-c3cccc(F)c3)n2)C1 (centres undefined) | -1.096 |
| CCOCCCNC(=O)CN(c1ccc(F)c(F)c1)S(C)(=O)=O | 103.3 |
| CCC1c2ccccc2CCN1C(=O)c1ccnc(C(=O)OC)c1 (centres undefined) | -12.45 |
| CC(=O)N1CCN(CCCSCc2ccccc2)CC1 | -1.866 |
| CC(C)OCCN1CCN(C(=O)c2cccc(-n3cccn3)n2)CC1 | -4.895 |
| Cc1ccc(C(=O)Nc2cc(C(N)=O)ccc2CN(C)C)cc1Cl | -14.19 |
| CCOc1ncccc1C(=O)N1CCCCC1c1nccs1 (centres undefined) | 4.622 |
| CCn1nccc1CNC(=O)C1CCCC1 | 10.33 |
| CCOc1c(OC)cc(/C=C/c2ncc(C(=O)NC)s2)cc1OC | -0.7468 |
| Cc1cnn(CC2CCCCN2C(=O)c2sccc2C#N)c1 (centres undefined) | -11.17 |

From ChEMBL document CHEMBL3988442, “University of Dundee, Small-Polar-MMV Screening Library” (2021)
